Source: PubChem BioAssay (Broad Institute)
The entries come from a sample that favours hits as a whole.
IDE exosite FP: displaces the probe from the exo-site of human IDE | purified IDE, FL-6b probe fluorescence polarization; active compounds read low | z-score at 20 µM | AID 1259349 | 17,000 tested, 6.3% active;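 active = z-score of -3 or lower, meaning strong loss of probe binding signal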;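 note: His-tagged human IDE residues 42-1019 made in E. coli with 30 nM FL-6b probe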
Target sequence (P14735 42-1019 limits assumed): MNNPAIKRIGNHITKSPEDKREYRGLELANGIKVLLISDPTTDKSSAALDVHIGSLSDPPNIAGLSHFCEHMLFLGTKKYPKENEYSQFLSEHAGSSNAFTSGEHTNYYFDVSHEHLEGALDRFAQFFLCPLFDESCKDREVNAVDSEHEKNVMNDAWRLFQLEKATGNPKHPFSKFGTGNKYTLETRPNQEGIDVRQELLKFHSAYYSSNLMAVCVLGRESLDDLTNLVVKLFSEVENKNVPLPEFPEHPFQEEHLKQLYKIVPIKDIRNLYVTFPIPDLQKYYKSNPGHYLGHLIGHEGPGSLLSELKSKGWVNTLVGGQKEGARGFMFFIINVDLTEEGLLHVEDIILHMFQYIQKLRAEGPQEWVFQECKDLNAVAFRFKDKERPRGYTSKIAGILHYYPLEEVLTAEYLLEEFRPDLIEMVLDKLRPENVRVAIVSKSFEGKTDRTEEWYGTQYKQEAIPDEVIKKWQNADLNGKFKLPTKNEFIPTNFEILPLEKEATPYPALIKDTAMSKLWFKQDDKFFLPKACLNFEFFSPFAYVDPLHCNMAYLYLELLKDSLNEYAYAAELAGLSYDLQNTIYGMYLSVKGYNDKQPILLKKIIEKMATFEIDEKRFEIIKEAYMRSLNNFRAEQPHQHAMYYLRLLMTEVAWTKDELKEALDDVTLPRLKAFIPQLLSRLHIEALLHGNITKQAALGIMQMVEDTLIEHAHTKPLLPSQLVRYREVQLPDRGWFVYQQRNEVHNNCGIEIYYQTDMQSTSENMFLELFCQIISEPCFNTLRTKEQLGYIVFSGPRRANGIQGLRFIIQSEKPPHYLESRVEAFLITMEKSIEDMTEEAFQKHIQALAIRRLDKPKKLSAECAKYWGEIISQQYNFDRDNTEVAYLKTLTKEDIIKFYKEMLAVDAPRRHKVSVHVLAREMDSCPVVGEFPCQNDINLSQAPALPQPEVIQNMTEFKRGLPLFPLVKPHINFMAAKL
Starred values were filed as active, the others as inactive; ! = repeats disagree.

SMILES | IDE exosite FP
O=C(C[C@@H]1CC[C@@H]2[C@H](COC[C@H](O)CN2Cc2nccs2)O1)NCc1ccccc1Cl | -0.593
c1ccc(-c2ccc([C@H]3[C@H]4CNC[C@@H]3N4Cc3cc(-c4ccccc4)on3)cc2)cc1 | 0.118
O=S(=O)(c1ccc(F)cc1)N1C[C@H]2[C@@H](c3ccccc31)[C@@H](CO)N2Cc1ccccc1Cl | 0.13
CCC(=O)N1CCCCN2[C@H](CO)[C@@H](c3ccc(C#CCOC)cc3)[C@H]2C1 | 2.83
CCC(=O)N1CCCCN2[C@H](C1)[C@@H](c1ccc(C#Cc3cccnc3)cc1)[C@@H]2CO | -2.37
OC[C@@H]1[C@@H](c2ccc(C#CC3CCCC3)cc2)[C@H]2CN(CCC(F)(F)F)CCCCN12 | 1.75
N#C[C@@H]1N[C@H](CO)[C@@H]1c1ccc(-c2ccccc2F)cc1 | 4.65
O=C(NC1CCCCC1)N1C[C@@H]2N[C@H](C1)C2c1ccc(-c2ccc(F)cc2)cc1 (stereo partly drawn) | 2.19
N#C[C@H]1[C@@H](c2ccccc2C2=CCCC2)[C@@H](CO)N1C(=O)c1cccc(F)c1 | 0.121
O=C(c1cnccn1)N1CC(=O)N2[C@@H](CO)[C@@H](c3ccc(C#CC4CCCCC4)cc3)[C@@H]2C1 | -0.128
O=C(CN1CCOCC1)N1CCCCN2[C@@H](CO)[C@@H](c3ccc(Br)cc3)[C@@H]2C1 | 1.25
CO[C@@H]1CN(C)C(=O)c2cc(NC(=O)Cc3ccccc3)ccc2OC[C@H](C)N(C(=O)c2ccccc2F)C[C@@H]1C | 0.927
CC(C)NC(=O)N1CC(=O)N2[C@H](C1)[C@@H](c1ccc(/C=C/c3ccccc3)cc1)[C@@H]2CO | -2.84
CS(=O)(=O)N1CC(=O)N2[C@H](C1)[C@H](c1ccc(C#Cc3cccc(F)c3)cc1)[C@@H]2CO | -8.36*
O=C(Nc1ccccc1F)N1CCCCN2[C@H](CO)[C@@H](c3ccc(C#Cc4cccnc4)cc3)[C@H]2C1 | -2.06
COc1ccccc1-c1ccc(C2[C@H]3CNC[C@@H]2N3C(=O)Nc2ccccc2F)cc1 (stereo partly drawn) | -10.7*
O=C(C1CC1)N1CC(=O)N2[C@H](C1)[C@H](c1ccc(-c3ccccc3F)cc1)[C@@H]2CO | -0.664
O=C(c1cccc(F)c1)N1CC(=O)N2[C@H](CO)[C@@H](c3ccc(C#Cc4ccc(F)cc4)cc3)[C@@H]2C1 | 1.32
COc1ccc(C#Cc2ccc([C@@H]3[C@@H](CO)N4CCCCN(C(=O)Nc5ccccc5F)C[C@H]34)cc2)cc1 | 1.81
O=C(Nc1ccc(F)cc1)N1CC(=O)N2[C@H](C1)[C@H](c1ccc(Br)cc1)[C@@H]2CO | -0.638
O=C1NCCOCc2cn(nn2)CC[C@H]1Cc1ccc(F)cc1 | -1.06
CCC(=O)N1CCCCN2[C@H](C1)[C@@H](c1ccc(C#Cc3ccccc3F)cc1)[C@@H]2CO | -6.53*
COCC(=O)N1CCCCN2[C@@H](CO)[C@H](c3ccc(C#Cc4ccc(OC)cc4)cc3)[C@@H]2C1 | -3.12*
O=C(Nc1ccc(F)cc1)N1CC(=O)N2[C@H](CO)[C@H](c3ccc(-c4ccccc4)cc3)[C@H]2C1 | -5.46*
COc1ccc2c3c([nH]c2c1)[C@H](CO)N(Cc1ccc2c(c1)OCO2)CC31CCN(C(=O)Nc2c(C)noc2C)CC1 | -0.217
SMILES | IDE exosite FP
O=C(Nc1cccc(F)c1)N1CC(=O)N2[C@H](CO)[C@H](c3ccc(-c4cccc(F)c4)cc3)[C@@H]2C1 | 0.936
CS(=O)(=O)N1CC(=O)N2[C@H](C1)[C@H](c1ccc(C#Cc3ccccc3)cc1)[C@@H]2CO | -5.33*
COCC(=O)Nc1ccc2c(c1)[C@H]1C[C@@H](CC(=O)N[C@H](C)c3ccccc3)O[C@@H](CO)[C@H]1O2 | 1.9
COc1ccccc1C#Cc1ccc([C@@H]2[C@@H](CO)N3CCCCN(CCC(F)(F)F)C[C@H]23)cc1 | -2.59
CN1C(=O)c2cc(NS(C)(=O)=O)ccc2OC[C@H]2O[C@@H](CC(=O)NCc3ccccc3)CC[C@@H]21 | 0.179
Cc1ccccc1-c1ccc([C@H]2[C@H]3CN(C(=O)Nc4ccccc4)CCCCN3[C@H]2CO)cc1 | 0.801
COc1ccccc1C#Cc1ccc([C@@H]2[C@@H](CO)N(C(=O)C3CCCCC3)[C@H]2C#N)cc1 | -1.7
C[C@@H]1CN([C@@H](C)CO)C(=O)c2cc(-c3ccc(F)cc3)cnc2O[C@H]1CN(C)S(C)(=O)=O | 0.988
CN1CCCCN2[C@H](CO)[C@@H](c3ccc(C#Cc4ccccc4F)cc3)[C@@H]2C1 | -8.62*
CC(=O)NC[C@H]1[C@H](c2ccc(C3=CCCC3)cc2)[C@@H](CO)N1Cc1cccnc1 | -0.194
Cc1cccc(S(=O)(=O)N2CCCCN3[C@H](CO)[C@H](c4ccc(C#CC5CC5)cc4)[C@H]3C2)c1 | 1.54
CCCC#Cc1ccc([C@H]2[C@H](CO)N3C(=O)CN(C(=O)c4cccc(F)c4)C[C@@H]23)cc1 | 0.269
O=C(C1CCCCC1)N1CC(=O)N2[C@@H](CO)[C@@H](c3ccc(-c4cccnc4)cc3)[C@@H]2C1 | -0.388
COc1cccc(S(=O)(=O)Nc2ccc3c(c2)C(=O)N(C)[C@H]2CC[C@H](CC(=O)NCC4CCCCC4)O[C@@H]2CO3)c1 | -0.74
C[C@H]1CN([C@@H](C)CO)C(=O)c2ccccc2-c2ccccc2CO[C@@H]1CN(C)C(=O)Nc1ccc(-c2ccccc2)cc1 | 1.08
C[C@@H]1CCCCO[C@@H](CN(C)C(=O)Nc2cccc3ccccc23)[C@H](C)CN([C@H](C)CO)C(=O)c2cc(NC(=O)CCC(F)(F)F)ccc2O1 | 1.14
O=C(Nc1ccc(F)cc1)N1CC(=O)N2[C@H](CO)[C@@H](c3ccc(-c4ccccc4)cc3)[C@@H]2C1 | -4.78*
O=C(C[C@H]1CC[C@@H]2[C@H](COC[C@H](O)CN2Cc2nccs2)O1)N1CCC(Cc2ccccc2)CC1 | -1.57
COc1ccccc1CN1CC[C@@H]2[C@H]1c1cc(C3=CCCCC3)ccc1N[C@@H]2CO | 2.7
O=C(Nc1cccc(F)c1)N1CC(=O)N2[C@@H](CO)[C@@H](c3ccc(Br)cc3)[C@@H]2C1 | 1.32
COc1cccc(NC(=O)N[C@@H]2CC[C@H](CC(=O)N3CCN(C)CC3)O[C@H]2CO)c1 | 0.114
OC[C@H]1[C@@H](c2ccc(C#Cc3ccccc3)cc2)[C@@H]2CN(Cc3cncnc3)CCCCN12 | -16.2*
COCC#Cc1ccc([C@H]2[C@@H](CO)N3C(=O)CN(C(=O)Nc4ccc(F)cc4)C[C@@H]23)cc1 | 0.74
O=C(NC[C@@H]1[C@@H](c2ccccc2)[C@@H](CO)N1C(=O)Cc1ccncc1)C1CCC1 | -0.262
O=C(Nc1ccccc1)N1CCCCN2[C@@H](CO)[C@@H](c3ccc(C#Cc4ccccn4)cc3)[C@@H]2C1 | -2.09
SMILES | IDE exosite FP
O=C(C1CCCCC1)N1CC(=O)N2[C@H](CO)[C@H](c3ccc(-c4cccnc4)cc3)[C@@H]2C1 | 0.245
N#C[C@@H]1N[C@@H](CO)[C@H]1c1ccc(-c2cccc(F)c2)cc1 | -0.708
COc1ccccc1C#Cc1ccc([C@@H]2[C@H](C#N)N(C(=O)C3CC3)[C@H]2CO)cc1 | -9.27*
COc1cccc(NC(=O)N[C@H]2C=C[C@H](CC(=O)NCc3ccncn3)O[C@@H]2CO)c1 | 1.46
O=C(NCC1CC1)[C@@H]1[C@@H](CO)[C@@H]2Cn3c(ccc(-c4ccccc4F)c3=O)[C@H]1N2Cc1cncnc1 | 0.058
CO[C@@H]1CN(C)C(=O)c2cc(NC(=O)Nc3cccc(Cl)c3)ccc2OC[C@@H](C)N(C(=O)Nc2c(C)noc2C)C[C@@H]1C | 1.21
O=C(C1CCCC1)N1CC(=O)N2[C@@H](CO)[C@H](c3ccc(-c4ccccc4F)cc3)[C@@H]2C1 | -5.72*
